About 2,000 (36%) of roughly 5,500 compounds were called active. About 18% were inconclusive and are not listed. No stated cut-off is given here; in the data, active means normalized growth mostly below about 0.91 (no sharp cut-off); inconclusive means no clear call, values can overlap the other calls; inactive means mostly above about 0.92. The list shows a part of the results.
Assay: chemical genetic growth profiling, strain panel (AID 1159580);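 further: tested at 20 µM; growth read once vehicle control cultures reached saturation at 30 °C; 1 = growth at the plate median or of vehicle wells; lower values mean less growth of the strain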
Conditions: growth OD
[1] = S. cerevisiae deletion strains, locus YAL013W, strain DEP1, active compounds read low
[2] = S. cerevisiae deletion strains, locus YDL101C, strain DUN1, active compounds read low
[3] = S. cerevisiae deletion strains, locus YDR150W, strain NUM1, active compounds read low
[4] = S. cerevisiae deletion strains, locus YGR078C, strain PAC10, active compounds read low
[5] = S. cerevisiae deletion strains, locus YHR030C, strain SLT2, active compounds read low
[6] = S. cerevisiae deletion strains, locus YJR075W, strain HOC1, active compounds read low
[7] = S. cerevisiae deletion strains, locus YNL322C, strain KRE1, active compounds read low
[8] = S. cerevisiae deletion strains, locus YPL241C, strain CIN2, active compounds read low

Measured: normalized growth

O=C1NC(=S)NC(=O)C1=Cc1cccc2ccccc12
inactive: [1] 0.975 | S. cerevisiae deletion strains, locus YBR229C, strain ROT2, active compounds read low 0.989 | S. cerevisiae deletion strains, locus YCL061C, strain MRC1, active compounds read low 0.97 | [2] 0.963 | [3] 0.891 | S. cerevisiae deletion strains, locus YEL061C, strain CIN8, active compounds read low 0.976 | [4] 0.976 | [5] 0.709 | S. cerevisiae deletion strains, locus YHR087W, strain rtc3, active compounds read low 0.913 | [6] 0.928 | S. cerevisiae deletion strains, locus YKL190W, strain CNB1, active compounds read low 1 | S. cerevisiae deletion strains, locus YLR039C, strain RIC1, active compounds read low 0.841 | S. cerevisiae deletion strains, locus YLR058C, strain SHM2 (second series), active compounds read low 0.99 | S. cerevisiae deletion strains, locus YLR085C, strain ARP6, active compounds read low 0.907 | S. cerevisiae deletion strains, locus YLR262C, strain YPT6, active compounds read low 0.879 | S. cerevisiae deletion strains, locus YML094W, strain GIM5, active compounds read low 0.954 | S. cerevisiae deletion strains, locus YMR219W, strain ESC1, active compounds read low 0.985 | S. cerevisiae deletion strains, locus YMR263W, strain SAP30, active compounds read low 0.93 | S. cerevisiae deletion strains, locus YNL128W, strain TEP1, active compounds read low 0.991 | S. cerevisiae deletion strains, locus YNL153C, strain GIM3, active compounds read low 0.979 | S. cerevisiae deletion strains, locus YNL298W, strain CLA4 (second series), active compounds read low 0.995 | [7] 0.986 | S. cerevisiae deletion strains, locus YNR030W, strain Alg12, active compounds read low 0.988 | S. cerevisiae deletion strains, locus YPL055C, strain LGE1, active compounds read low 0.92 | [8] 0.983 | S. cerevisiae deletion strains, locus YPR135W, strain CTF4, active compounds read low 0.806 | S. cerevisiae strains, strain wild type, active compounds read low 0.998

O=C1Nc2ccccc2/C1=C\c1cccc2ccccc12
inactive: S. cerevisiae deletion strains, locus YAR019C, strain CDC15, active compounds read low 0.97 | S. cerevisiae deletion strains, locus YBL105C, strain PKC1, active compounds read low 0.955 | S. cerevisiae deletion strains, locus YBR135W, strain CKS1, active compounds read low 0.971 | S. cerevisiae deletion strains, locus YBR136W, strain MEC1, active compounds read low 0.97 | S. cerevisiae deletion strains, locus YBR160W, strain CDC28, active compounds read low 0.977 | S. cerevisiae deletion strains, locus YDL017W, strain CDC7, active compounds read low 0.963 | S. cerevisiae deletion strains, locus YDL028C, strain MPS1, active compounds read low 0.972 | [2] 0.985 | S. cerevisiae deletion strains, locus YDL108W, strain KIN28, active compounds read low 0.969 | S. cerevisiae deletion strains, locus YDL132W, strain cdc53, active compounds read low 0.965 | S. cerevisiae deletion strains, locus YDL214C, strain PRR2, active compounds read low 0.815 | S. cerevisiae deletion strains, locus YDR052C, strain DBF4, active compounds read low 0.976 | S. cerevisiae deletion strains, locus YDR054C, strain cdc34, active compounds read low 0.982 | S. cerevisiae deletion strains, locus YDR226W, strain ADK1, active compounds read low 0.96 | S. cerevisiae deletion strains, locus YDR477W, strain SNF1, active compounds read low 0.773 | S. cerevisiae deletion strains, locus YER123W, strain YCK3, active compounds read low 0.777 | S. cerevisiae deletion strains, locus YER133W, strain GLC7, active compounds read low 0.809 | S. cerevisiae deletion strains, locus YFL009W, strain cdc4, active compounds read low 0.98 | S. cerevisiae deletion strains, locus YFL029C, strain CAK1, active compounds read low 0.964 | S. cerevisiae deletion strains, locus YFR003C, strain YPI1, active compounds read low 0.972 | S. cerevisiae deletion strains, locus YFR019W, strain FAB1, active compounds read low 0.904 | S. cerevisiae deletion strains, locus YFR028C, strain CDC14, active compounds read low 0.972 | S. cerevisiae deletion strains, locus YGR040W, strain KSS1, active compounds read low 0.792 | S. cerevisiae deletion strains, locus YGR052W, strain FMP48, active compounds read low 0.807 | S. cerevisiae deletion strains, locus YGR092W, strain DBF2, active compounds read low 0.708 | S. cerevisiae deletion strains, locus YHR079C, strain IRE1, active compounds read low 0.73 | S. cerevisiae deletion strains, locus YHR082C, strain KSP1, active compounds read low 0.741 | S. cerevisiae deletion strains, locus YHR205W, strain SCH9, active compounds read low 0.668 | S. cerevisiae deletion strains, locus YIL147C, strain SLN1, active compounds read low 0.968 | S. cerevisiae deletion strains, locus YJL095W, strain BCK1, active compounds read low 0.718 | S. cerevisiae deletion strains, locus YJL128C, strain PBS2, active compounds read low 0.914 | S. cerevisiae deletion strains, locus YJL157C, strain FAR1, active compounds read low 0.796 | S. cerevisiae deletion strains, locus YJR016C, strain ILV3, active compounds read low 0.966 | S. cerevisiae deletion strains, locus YJR066W, strain TOR1 (second series), active compounds read low 0.738 | S. cerevisiae deletion strains, locus YJR066W, strain TOR1, active compounds read low 0.798 | S. cerevisiae deletion strains, locus YKL048C, strain ELM1, active compounds read low 0.886 | S. cerevisiae deletion strains, locus YKL067W, strain YNK1, active compounds read low 0.855 | S. cerevisiae deletion strains, locus YKL101W, strain HSL1, active compounds read low 0.816 | S. cerevisiae deletion strains, locus YKL193C, strain SDS22, active compounds read low 0.968 | S. cerevisiae deletion strains, locus YKL203C, strain TOR2, active compounds read low 0.857 | S. cerevisiae deletion strains, locus YLR133W, strain CKI1, active compounds read low 0.803 | S. cerevisiae deletion strains, locus YLR403W, strain SFP1, active compounds read low 0.727 | S. cerevisiae deletion strains, locus YML070W, strain DAK1, active compounds read low 0.803 | S. cerevisiae deletion strains, locus YMR001C, strain CDC5, active compounds read low 0.957 | S. cerevisiae deletion strains, locus YMR205C, strain PFK2 (second series), active compounds read low 0.862 | S. cerevisiae deletion strains, locus YMR277W, strain FCP1, active compounds read low 0.963 | S. cerevisiae deletion strains, locus YNL006W, strain LST8, active compounds read low 0.964 | S. cerevisiae deletion strains, locus YNL020C, strain ARK1, active compounds read low 0.784 | S. cerevisiae deletion strains, locus YNL161W, strain CBK1, active compounds read low 0.96 | S. cerevisiae deletion strains, locus YNL183C, strain NPR1, active compounds read low 0.784 | S. cerevisiae deletion strains, locus YNL207W, strain RIO2, active compounds read low 0.958 | S. cerevisiae deletion strains, locus YNL222W, strain SSU72, active compounds read low 0.971 | S. cerevisiae deletion strains, locus YNL307C, strain MCK1 (second series), active compounds read low 0.752 | S. cerevisiae deletion strains, locus YOL078W, strain AVO1, active compounds read low 0.973 | S. cerevisiae deletion strains, locus YOL136C, strain PFK27, active compounds read low 0.808 | S. cerevisiae deletion strains, locus YOR061W, strain CKA2, active compounds read low 0.867 | S. cerevisiae deletion strains, locus YOR119C, strain RIO1, active compounds read low 0.885 | S. cerevisiae deletion strains, locus YOR231W, strain MKK1, active compounds read low 0.807 | S. cerevisiae deletion strains, locus YOR329C, strain SCD5, active compounds read low 0.966 | S. cerevisiae deletion strains, locus YPL031C, strain PHO85, active compounds read low 0.738 | S. cerevisiae deletion strains, locus YPL153C, strain RAD53, active compounds read low 0.78 | S. cerevisiae deletion strains, locus YPL204W, strain HRR25, active compounds read low 0.699 | S. cerevisiae deletion strains, locus YPL209C, strain IPL1, active compounds read low 0.967 | S. cerevisiae deletion strains, locus YPR025C, strain CCL1, active compounds read low 0.972 | S. cerevisiae deletion strains, locus YPR106W, strain ISR1, active compounds read low 0.959 | S. cerevisiae deletion strains, locus YPR111W, strain DBF20, active compounds read low 0.949 | S. cerevisiae deletion strains, strain NNK1, active compounds read low 0.953 | S. cerevisiae deletion strains, strain TSCII, active compounds read low 0.965
active: [5] 0.663 | S. cerevisiae deletion strains, locus YLR113W, strain HOG1, active compounds read low 0.667 | S. cerevisiae deletion strains, locus YPL256C, strain CLN2, active compounds read low 0.694

N#C/C(=C\c1c[nH]c2ccccc12)C(=O)c1ccc(O)c(O)c1
inactive: [1] 1.02 | S. cerevisiae deletion strains, locus YAL040C, strain CLN3, active compounds read low 0.987 | S. cerevisiae deletion strains, locus YCL061C, strain MRC1 (second series), active compounds read low 1.02 | [3] 1.01 | S. cerevisiae deletion strains, locus YDR363W, strain ESC2, active compounds read low 1.03 | S. cerevisiae deletion strains, locus YER002W, strain NOP16, active compounds read low 1.01 | [4] 1.02 | [6] 0.996 | S. cerevisiae deletion strains, locus YMR307W, strain GAS1, active compounds read low 1.03 | S. cerevisiae deletion strains, locus YNL175C, strain NOP13, active compounds read low 1 | S. cerevisiae deletion strains, locus YNL197C, strain WHI3, active compounds read low 1.02 | S. cerevisiae deletion strains, locus YNL224C, strain SQS1, active compounds read low 1 | [7] 1 | S. cerevisiae deletion strains, locus YOR083W, strain WHI5 (second series), active compounds read low 0.973 | [8] 1.02

— PubChem BioAssay AID1159580 (chemical genetic matrix, 2015)
